The supplement of paper PMC10849652
The full data set covers some 8,800 targets. This sample favours those with a hit. About 0.5% of all pairs of compound and target were hits.

Tests used:
Assay in all cases: log2 fold change, soluble protein after heating vs DMSO (PISA); higher = thermal stabilisation; K562 lysate, 10 uM; active = over 0.2 and 3.5 SD of the protein, either way, in both replicates (recomputed)
[1] = compound: C=CC(=O)N1CCC[C@@H](n2nc(-c3ccc(Oc4ccccc4)cc3)c3c(N)ncnc32)C1 [ibrutinib]
In short: (§1)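 Pellets of K562 cells were dounce-homogenised in PBS pH 7.4 with 1 mM MgCl2, and the crude extract was held at 1 mg/mL protein for a 30 min treatment with 10 μM compound. Aliquots were heated for 3 min over 48°C-58°C and pooled before NP-40 was added to 0.5% at 4°C. The supernatant from 21,000xg for 90 min was quantified by TMTpro 16plex LC-MS/MS with channel sums equalised. Values are reported from duplicates as log-two fold change in thermal stability relative to solvent controls.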

[2] = compound: CC(=O)c1cnc2ccc(-c3cc(Cl)c(O)c(Cl)c3)nc2c1N[C@H]1CC[C@H](CN(C)C)CC1
In short: as §1

[3] = compound: CC(C)(C)Cn1c(N)nc2ccc(-c3[nH]c(C(C)(C)C)nc3-c3ccc(F)cc3)nc21 [ralimetinib]
In short: as §1

[4] = compound: CC(C)(O)CC(=O)NCCn1ccc2ncnc(Nc3ccc(Oc4cccc(C(F)(F)F)c4)c(Cl)c3)c21
In short: as §1

[5] = compound: CC(C)C1=C2N=C(C=C(N2N=C1)NCC3=CC=CC=C3)NCCCCCCN
In short: as §1

[6] = compound: CC1=C(C(CC(=O)N1)C2=CC=C(C=C2)C(F)(F)F)C(=O)NC3=C(C=C4C(=C3)C=NN4)F
In short: as §1

[7] = compound: CC1=C(C=C(C=C1)NC(=O)C2=CC(=CC=C2)C(C)(C)C#N)NC3=CC4=C(C=C3)N=CN(C4=O)C
In short: as §1

[8] = compound: CC1=C(C=C(C=C1)NC(=O)C2=CC(=CC=C2)N(C)C)NC(=O)C3=CC=C(C=C3)O
In short: as §1

[9] = compound: CC1=CC=C(C=C1)SC2=C3C=C(SC3=CN=C2)C(=O)N
In short: as §1

[10] = compound: CC1=C(C2=C(C=C1)C(=O)C3=CC=CC=C3N2CCCN)C
In short: as §1

Measured: log2 fold change

ACYP2 (UniProt P14621)
Chain of UniProt P14621 (P14621 whole entry, looked up): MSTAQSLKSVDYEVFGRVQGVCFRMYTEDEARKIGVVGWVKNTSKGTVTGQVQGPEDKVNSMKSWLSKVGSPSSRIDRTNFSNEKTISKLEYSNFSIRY
inactive: [1] 0.086 | [2] 0.004 | [3] 0.026 | [4] -0.018 | [5] 0.044 | [6] 0.047 | [7] -0.036 | [8] 0.025 | [9] 0.04

ALKBH7 (UniProt Q9BT30)
Chain of UniProt Q9BT30 (Q9BT30 whole entry, looked up): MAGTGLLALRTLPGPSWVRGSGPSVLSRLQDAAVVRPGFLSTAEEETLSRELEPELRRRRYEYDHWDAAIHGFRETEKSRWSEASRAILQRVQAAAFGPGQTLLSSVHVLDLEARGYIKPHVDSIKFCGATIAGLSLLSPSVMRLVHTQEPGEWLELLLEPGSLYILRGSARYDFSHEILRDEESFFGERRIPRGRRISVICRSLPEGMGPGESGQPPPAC
inactive: [3] 0.116 | [4] 0.09 | [5] -0.085 | [6] 0.256 | [10] -0.012 | [7] 0.077 | [8] 0.019

ACAT1, A0A5F9ZHJ0
inactive: [3] 0.034 | [4] -0.129 | [6] -0.106 | [8] 0.013

ABI1 isoform 6 (UniProt Q8IZP0)
Chain of UniProt Q8IZP0 (Q8IZP0 whole entry, looked up): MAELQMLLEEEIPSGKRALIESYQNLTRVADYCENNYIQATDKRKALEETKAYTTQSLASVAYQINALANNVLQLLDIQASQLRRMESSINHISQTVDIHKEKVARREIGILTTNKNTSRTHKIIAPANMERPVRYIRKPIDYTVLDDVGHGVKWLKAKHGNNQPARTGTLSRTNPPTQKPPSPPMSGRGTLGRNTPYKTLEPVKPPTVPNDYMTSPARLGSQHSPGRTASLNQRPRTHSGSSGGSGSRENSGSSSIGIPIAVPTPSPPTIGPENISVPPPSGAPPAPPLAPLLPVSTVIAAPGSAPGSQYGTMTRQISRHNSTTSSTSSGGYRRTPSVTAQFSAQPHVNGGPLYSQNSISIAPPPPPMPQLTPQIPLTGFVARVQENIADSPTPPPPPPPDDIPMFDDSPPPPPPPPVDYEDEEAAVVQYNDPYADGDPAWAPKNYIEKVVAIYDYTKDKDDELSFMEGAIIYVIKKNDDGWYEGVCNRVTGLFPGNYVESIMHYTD
inactive: [2] -0.034 | [9] -0.028
